Experimental data published in PubChem BioAssay.
For part of these data: Measured potencies and affinities stand elsewhere. Active and inactive are the calls of the source.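 The calls were made as follows, unless noted: active = fitted half-maximal concentration within 10 nM to 100 µM, steepness 0.5 to 2, significant signal drop, low assay interference; inactive = the rest.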

Experiments:
[1] = target: Cell division control protein 42 homolog (Homo sapiens) (UniProt P60953); experiment: inhibition of fluorescent GTP binding to constitutively active Cdc42 – biochemical, multiplex bead flow cytometry, Bodipy-FL-GTP, dose response (AID 1333;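 active = fitted half-maximal concentration within the tested dose range, moderate curve steepness, a statistically real signal drop, and little compound fluorescence or tag-binding interference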)
[2] = target: Cell division control protein 42 homolog (Homo sapiens) (UniProt P60953); experiment: inhibition of fluorescent GTP binding to wildtype Cdc42 – biochemical, multiplex bead flow cytometry, Bodipy-FL-GTP, dose response (AID 1334;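 active = fitted half-maximal concentration within the tested range, moderate curve steepness, significant signal drop, and little compound fluorescence or bead-linkage interference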); conditions: bead-based flow cytometry, Bodipy-FL-GTP binding to GST-Cdc42; at 100 µM (top of the series) unless noted
[3] = target: GTPase HRas (Homo sapiens) (UniProt P01112); experiment: Ras wt fluorescent GTP loading blockade – biochemical, wildtype, multiplex bead flow cytometry, dose response (AID 1335); conditions: bead-based flow cytometry, Bodipy-GTP binding to GST-Ras; at 100 µM (top of the series) unless noted
[4] = tested on: Ras-related protein Rab-7a (dog), GTP binding; experiment: blockers of fluorescent GTP binding to Rab7 – biochemical, wildtype, multiplex bead flow cytometry, dose response (AID 1336; call rule not given here)
[5] = target: Ras-related C3 botulinum toxin substrate 1 (Homo sapiens) (UniProt P63000); experiment: inhibition of wildtype Rac1 nucleotide loading – biochemical, multiplex bead flow cytometry, dose response (AID 1340;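 active = dose curve with midpoint inside tested range, moderate steepness, plateau gap beyond fit error, low compound glow and bead-link interference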); conditions: GST-Rac1 beads, Bodipy-FL-GTP binding; at 100 µM (top of the series) unless noted
[6] = target: GTPase HRas (Homo sapiens) (UniProt P01112); experiment: blockade of GTP loading onto mutant Ras – biochemical, activated mutant, multiplex bead flow cytometry, dose response (AID 1341;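 active = dose-response curve with midpoint inside the tested range, moderate steepness, significant amplitude and little compound fluorescence or bead-attachment interference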;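 also: GST-tagged constitutively activated Ras mutant immobilized on beads and multiplexed with other GTPases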)

GTPase HRas (Homo sapiens), sequence (P01112 whole entry, looked up): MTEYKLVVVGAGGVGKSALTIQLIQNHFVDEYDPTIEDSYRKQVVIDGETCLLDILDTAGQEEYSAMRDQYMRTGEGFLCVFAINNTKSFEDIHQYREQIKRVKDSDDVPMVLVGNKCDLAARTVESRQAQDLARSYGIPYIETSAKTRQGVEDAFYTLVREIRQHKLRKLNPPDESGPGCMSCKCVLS
Cell division control protein 42 homolog (Homo sapiens), sequence (P60953 whole entry, looked up): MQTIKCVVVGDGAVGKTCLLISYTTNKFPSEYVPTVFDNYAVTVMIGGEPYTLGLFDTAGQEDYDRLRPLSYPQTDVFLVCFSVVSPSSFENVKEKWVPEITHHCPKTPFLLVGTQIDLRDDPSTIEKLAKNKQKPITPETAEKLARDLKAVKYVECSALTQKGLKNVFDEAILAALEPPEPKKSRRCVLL

SMILES	outcome [1]	fluorescence, percent of control (lower = inhibition) [2]	GTP binding, percent of control [3]	outcome [4]	GTP binding signal, raw median fluorescence (lower = inhibition) (MCF (arbitrary fluorescence units)) [5]	outcome [6]
Cc1ccc(Nc2nc(N)c(C#N)c(CC#N)c2C#N)cc1	inactive	36.6%	85.9%	inactive	224	inactive
COc1ccc(CN2C(=O)/C(=C/c3ccc(-c4ccc(Cl)c(C(=O)O)c4)o3)SC2=S)cc1	inactive	32.2%	56%	inactive	142	inactive
COc1cccc(NC(=O)NCCCN2CCN(c3ccc(F)cc3)CC2)c1	inactive	40.4%	84.6%	inactive	255	inactive
O=C(O)c1cc(N2N=C(C(F)(F)F)/C(=C/C=C/c3ccco3)C2=O)ccc1Cl	inactive	22.4%	69.8%	inactive	174	inactive
CC1(C)CC2CC(C)(CN2C(=O)c2cccs2)C1 (stereo not given)	inactive	43.3%	59.5%	inactive	184	inactive
Cn1cc(C(=O)N2CCc3ccccc3C2)c(=O)c2cc(S(=O)(=O)N3CCCCC3)ccc21	inactive	60.6%	110%	inactive	370	inactive
COc1ccc(OCCSc2nc3nc(C)cc(C)n3n2)cc1	inactive	45.5%	87.4%	inactive	178	inactive
O=C(Nn1cc(C(=O)N2CCN(c3ccccc3F)CC2)c2ccccc2c1=O)c1cnccn1	inactive	98.6%	156%	inactive	197	inactive
O=C(O)CSc1ccc2nnc(-c3cccnc3)n2n1	inactive	35.6%	73.9%	inactive	151	inactive
CCCN(CC1CC1)C(=S)Nc1ccc(Oc2ccccc2)cc1	inactive	26.1%	81.4%	inactive	258	inactive
N#C/C(=C/c1ccc(O)c([N+](=O)[O-])c1)C(=O)Nc1ccccc1	inactive	31.5%	77.4%	inactive	193	inactive
COc1ccc(/C=C2/N=C(SCC(=O)Nc3cc(C)on3)N(c3ccccc3)C2=O)cc1	inactive	41.3%	54.1%	inactive	177	inactive
CCC(C)(C)c1ccc(OCCCC[n+]2ccccc2)c(C(C)(C)CC)c1	inactive	32.7%	78.7%	inactive	278	inactive
O=C(O)C1=C[C@H](c2ccc(C(F)(F)F)cc2)C[C@H](OCc2ccc(CO)cc2)O1	inactive	30.2%	87.2%	inactive	246	inactive
N#Cc1c2c(c(-c3ccccc3Cl)[nH]c1=S)CCCC2	inactive	28.8%	78.4%	inactive	248	inactive
C=CCn1c(SCC(=O)Nc2ccc3c(c2)OCO3)nnc1-c1cc(Br)ccc1O	inactive	66.9%	84.9%	inactive	108	inactive
Cc1nc2cc(C(=O)NCc3ccc4c(c3)OCO4)ccc2n1-c1ccc(Br)cc1	inactive	42.6%	62.2%	inactive	172	inactive
COc1ccc2oc(COc3ccccc3)c(C(=O)O)c2c1	inactive	59.6%	87.3%	inactive	29.6	inactive
COc1ccc2c(C(=O)O)cn(CCOc3ccccc3C)c2c1	inactive	64.6%	214%	inactive	59.2	inactive
CCOC(=O)Cn1nnnc1C(CC)N(Cc1cccs1)Cc1cc2ccc(OC)cc2[nH]c1=O (stereo not given)	inactive	97.8%	173%	inactive	194	inactive
Cc1ccc(N=Nc2c(N)[nH]n3c(=O)c4c(nc23)CCCC4)cc1	inactive	31.3%	72.8%	inactive	166	inactive
Cc1nnc(SCC(=O)N2CCOCC2)c2ccccc12	inactive	49.3%	61.1%	inactive	192	inactive
O=C(O)CSc1nc2ccccc2n1CCOc1ccccc1F	inactive	58.4%	90.3%	inactive	37.2	inactive
CCC(C)C(=O)Nc1ccc(OC)cc1OC (stereo not given)	inactive	92.4%	161%	inactive	186	inactive
CC(C)(C)C(=O)OCC1OC(n2cnc(C(N)=O)n2)C(O)C1O (stereo not given)	inactive	35.8%	81.6%	inactive	266	inactive
O=C(COc1ccccc1/C=C\c1[nH]c(=O)[nH]c(=O)c1[N+](=O)[O-])Nc1ccccc1	inactive	29.1%	77.1%	inactive	191	inactive
COc1ccc(/C=C2\CCCC3C2=NN(C(=O)c2scnc2C)C3c2ccc(OC)c(OC)c2)cc1OC (stereo not given)	inactive	76.7%	122%	inactive	138	inactive
CCOC(=O)C1(Cc2cccc(F)c2)CCN(Cc2nc(CC)[nH]c2C)CC1	inactive	48.2%	90.4%	inactive	274	inactive
COc1ccccc1OCCn1cc(C(=O)O)c2ccccc21	inactive	102%	139%	inactive	87.3	inactive
COc1ccc(/C=C2\N=C(SC)SC2=O)cc1OC	inactive	86.4%	150%	inactive	186	inactive
